IL-1B inflam inh = qHTS for Inhibitors of Inflammasome Signaling: IL-1-beta AlphaLISA Primary Screen. THP-1 LPS/ATP IL-1B secretion, AlphaLISA, 16 h; stronger effect = lower value. activity change, % at 57.5 µM. actives 4.7% (n = 360,000). AID 743279, 2014; in the data active means activity change below about -50%; inconclusive means mostly about -30% to -49%
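Secreted IL-1B measured by AlphaLISA bead assay after 16 h compound exposure of THP-1 cells; compounds (final up to 57.5 uM) added 1 h before LPS (250 ng/mL) and ATP (1.25 mM) stimulation; lower signal means less secretion.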
RORg inh = qHTS for inhibitors of ROR gamma transcriptional activity | Drosophila S2 Gal4-RORgamma UAS-luciferase reporter, 20 h | Potency, µM (highest dose often 53.6 µM), hits mostly inhibitors | actives 5.4% (n = 310,000); further: nearly all actives have a fitted effect of over 60% in size
Target sequence (P51450 whole entry, looked up, the tested form may be a part): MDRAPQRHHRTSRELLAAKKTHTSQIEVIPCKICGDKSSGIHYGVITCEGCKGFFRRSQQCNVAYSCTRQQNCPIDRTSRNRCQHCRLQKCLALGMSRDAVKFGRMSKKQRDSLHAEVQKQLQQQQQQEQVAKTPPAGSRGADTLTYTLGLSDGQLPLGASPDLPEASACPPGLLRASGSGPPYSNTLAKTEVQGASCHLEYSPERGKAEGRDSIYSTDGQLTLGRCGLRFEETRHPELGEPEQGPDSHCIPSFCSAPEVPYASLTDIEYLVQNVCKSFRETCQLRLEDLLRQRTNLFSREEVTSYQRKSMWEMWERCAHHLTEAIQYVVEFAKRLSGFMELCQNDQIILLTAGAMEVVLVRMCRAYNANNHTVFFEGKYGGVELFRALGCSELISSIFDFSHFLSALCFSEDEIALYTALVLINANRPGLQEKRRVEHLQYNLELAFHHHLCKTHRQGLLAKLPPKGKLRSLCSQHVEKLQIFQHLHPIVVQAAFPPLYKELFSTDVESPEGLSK
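In this cell-based reporter format, copper sulfate (700 uM final) drives Gal4–ROR gamma fusion expression from a metallothionein promoter in Drosophila Schneider cells; compounds preincubated 1 hr, reporter read after 20 hr at ambient temperature.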
DT40 TDP1 CPT = qHTS for Inhibitors of human tyrosyl-DNA phosphodiesterase 1 (TDP1): qHTS in cells in presence of CPT; chicken DT40 Tdp1-/-;hTDP1 cells + 20 nM CPT, ATP luminescence, 48 h; Potency, µM (series often up to 46.2 µM), actives largely listed as inhibitors; actives 12% (n = 420,000); AID 686979, 2013; further: nearly all actives have a fitted effect of over 55% in size
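Chicken DT40 Tdp1-/- cells complemented with human TDP1, 400 cells/well, exposed to compounds plus 20 nM camptothecin for at least 48 h at 37 C; viability read as ATP content by CellTiter-Glo luminescence.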
Gal4-VP16 FLuc = VP16 counterscreen qHTS for inhibitors of ROR gamma transcriptional activity; Drosophila S2 Gal4-VP16 UAS-luciferase, luminescence, 20 h; Potency, µM (titrated, usually from 53.6 µM), most hits filed as inhibitors; actives 3.5% (n = 310,000);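 further: Gal4-VP16 expression switched on by copper sulfate through the metallothionein promoter; nearly all actives have a fitted effect of over 50% in size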
DT40 TDP1 no CPT = qHTS for Inhibitors of human tyrosyl-DNA phosphodiesterase 1 (TDP1): qHTS in cells in absence of CPT. AID 686978, 2013. DT40 Tdp1-/- hTDP1 cells, no CPT, ATP luminescence, 48 h. actives 15% (n = 420,000). Potency, µM (series often up to 46.2 µM), usual class: inhibitors; further: nearly all actives have a fitted effect of over 55% in size
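No-CPT arm: Tdp1-/-;hTDP1 DT40 cells (400/well) plus compounds, incubated ≥48 hr at 37 °C. Readout CellTiter-Glo luminescence.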
LDHA inh = qHTS assay for inhibitors of human lactate dehydrogenase. activity change, % (values are at about 110 or 230 µM). actives 0.15% (n = 480,000). purified LDHA, NADH/diaphorase-resazurin fluorescence; stronger effect = lower value; in the data active means activity change below about -30%; inconclusive means mostly about -25% to -30%
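Human LDH5 (2 nM) was incubated with 0.06 mM NADH and 0.2 mM pyruvate for 5 min at room temperature in Tris pH 7.4. Remaining NADH was coupled through diaphorase/resazurin, and resorufin fluorescence was read at 0 and 20 min.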
Hits are given with their value; [ ] = remark or other dose. Most compounds without a hit are left out; they make up all but 18% or so of the library. Unless noted, the call rests on the fitted dose curve; in most records, active means well fitted curve in the direction sought with a large enough effect; inconclusive means small, poorly fitted or top-dose-only effect, or another doubt; inactive means no such curve, though single readings can be large; an effect the other way counts as inactive or inconclusive.

Results for Cc1cc(N/N=C/c2cccc(Cl)c2)nc(-n2nc(C)cc2C)n1 ?
IL-1B inflam inh: inactive; RORg inh: 0.0708µM; DT40 TDP1 CPT: 0.581µM; Gal4-VP16 FLuc: 1.26µM; DT40 TDP1 no CPT: 0.82µM; LDHA inh: inactive

How did Cc1ccccc1-n1ncc2c(SCC(=O)NC3CCCC3)ncnc21 do in these assays?
IL-1B inflam inh: -70.8; RORg inh: inconclusive; DT40 TDP1 CPT: 20.6µM; Gal4-VP16 FLuc: inconclusive; DT40 TDP1 no CPT: 7.31µM; LDHA inh: inactive

How did Nc1nc(SCC(=O)Nc2ccc(Oc3ccccc3)cc2)n[nH]1 do in these assays?
IL-1B inflam inh: inactive; RORg inh: inconclusive; DT40 TDP1 CPT: inactive; Gal4-VP16 FLuc: 17.8µM; DT40 TDP1 no CPT: inactive; LDHA inh: inactive

How did COc1ccc(NS(=O)(=O)c2cc(NC(=O)c3cccc(OCc4c(C)noc4C)c3)ccc2OC)cc1 do in these assays?
IL-1B inflam inh: inactive; RORg inh: inactive; DT40 TDP1 CPT: inconclusive; Gal4-VP16 FLuc: inactive; DT40 TDP1 no CPT: 23.1µM; LDHA inh: inactive

What do the screens show for `CCCCn1c(=N)n(CC(O)c2ccccc2)c2ccccc21` (stereo unspecified)?
IL-1B inflam inh: -67.0; RORg inh: inactive; DT40 TDP1 CPT: 14.6µM; Gal4-VP16 FLuc: inactive; DT40 TDP1 no CPT: 23.1µM; LDHA inh: inactive

Results for CCn1c(CCC(=O)Nc2ccccc2Cl)nnc1SCc1nc2ccccc2c(=O)[nH]1 ?
LDHA inh: inactive

What do the screens show for `COc1ccc(N(C(=O)COc2ccc(Br)cc2)S(=O)(=O)c2ccc(C)cc2)cc1`?
DT40 TDP1 CPT: inconclusive; DT40 TDP1 no CPT: 21µM; LDHA inh: inactive

How did O=[N+]([O-])c1ccc(N2CCCCC2)s1 do in these assays?
IL-1B inflam inh: inactive; RORg inh: inactive; DT40 TDP1 CPT: inactive; Gal4-VP16 FLuc: inactive; DT40 TDP1 no CPT: inactive; LDHA inh: inactive

Results for CCOc1ccc2c(c1)cc(C(=O)NCCOC)n2C ?
LDHA inh: inactive

How did O=S(=O)(c1cccc(F)c1)N1CCC(N2CCOCC2)CC1 do in these assays?
LDHA inh: inactive

How did CN(C)S(=O)(=O)c1cccc(NC(=O)c2cc(-c3cccs3)nn2-c2ccccc2)c1 do in these assays?
IL-1B inflam inh: inactive; RORg inh: inactive; DT40 TDP1 CPT: inconclusive; Gal4-VP16 FLuc: inconclusive; DT40 TDP1 no CPT: 15µM; LDHA inh: inactive

How did Cc1cc(-c2ccccc2)n(-c2cc(N/N=C/c3ccccc3O)ncn2)n1 do in these assays?
IL-1B inflam inh: inactive; RORg inh: 11µM; DT40 TDP1 CPT: 4.6µM; Gal4-VP16 FLuc: 5.6µM; DT40 TDP1 no CPT: 3.3µM; LDHA inh: inactive

What do the screens show for `CN1CCN(CCCNC(=O)c2ccc3c(c2)N(Cc2ccc(F)cc2)CCS3)CC1`?
IL-1B inflam inh: inactive; RORg inh: inactive; DT40 TDP1 CPT: 16µM; Gal4-VP16 FLuc: inactive; DT40 TDP1 no CPT: inconclusive; LDHA inh: inactive

How did CC1CCN(CCCNC(=O)CCCNC(=O)Cn2cnc3sc4c(c3c2=O)CCCC4)CC1 do in these assays?
IL-1B inflam inh: -100.6; RORg inh: inactive; DT40 TDP1 CPT: inactive; Gal4-VP16 FLuc: inactive; DT40 TDP1 no CPT: inactive; LDHA inh: inactive

Results for CCN(Cc1cccc(F)c1)C(=O)Cn1nnn(-c2cccs2)c1=O ?
LDHA inh: inactive

How did Cc1c2cnn(CC(=O)N3CCCCC3)c(=O)c2c(C)n1Cc1ccc(Cl)cc1 do in these assays?
DT40 TDP1 CPT: 23µM; DT40 TDP1 no CPT: 23µM; LDHA inh: inactive

What do the screens show for `Cc1ccc(-c2noc(C3CCN(C(=O)Nc4ccc(C#N)cc4)CC3)n2)o1`?
IL-1B inflam inh: inactive; RORg inh: inactive[10 µM]; DT40 TDP1 CPT: 23.1µM; Gal4-VP16 FLuc: inactive; DT40 TDP1 no CPT: inconclusive; LDHA inh: inactive

Results for COc1ccc(Cl)cc1NC(=O)CN(C)C1CCCCC1 ?
IL-1B inflam inh: inactive; RORg inh: inactive; DT40 TDP1 CPT: inconclusive; Gal4-VP16 FLuc: inactive; DT40 TDP1 no CPT: inconclusive; LDHA inh: inactive

What do the screens show for `Cc1cccc(C2c3[nH]c4ccccc4c3CCN2C(=O)c2cc(CC(C)C)[nH]c(=O)n2)n1` (stereo unspecified)?
IL-1B inflam inh: inactive; RORg inh: 12.6µM; DT40 TDP1 CPT: inconclusive; Gal4-VP16 FLuc: inconclusive; DT40 TDP1 no CPT: inconclusive; LDHA inh: inactive

How did COc1ccc(Cc2nc3ccc(C(=O)NCc4cc(C)no4)cc3o2)cc1 do in these assays?
IL-1B inflam inh: inactive; RORg inh: inactive; DT40 TDP1 CPT: inactive; Gal4-VP16 FLuc: inactive; DT40 TDP1 no CPT: inactive; LDHA inh: inactive

Results for COC(=O)c1cc(C)nc2c1C(=O)C(=O)C=C2N1CCOCC1 ?
IL-1B inflam inh: -99.8; DT40 TDP1 CPT: 3.26µM; DT40 TDP1 no CPT: 1.03µM; LDHA inh: inactive

Results for Cc1ccc(C(=O)N2CCN(c3ccc(C(F)(F)F)cn3)CC2)o1 ?
IL-1B inflam inh: inactive; DT40 TDP1 CPT: inconclusive; DT40 TDP1 no CPT: inconclusive; LDHA inh: inactive

Results for CCc1cc(-c2nnn(CCC3COCCO3)c2CC)ccc1-c1cn(CCc2c[nH]c3ccccc23)nn1 (stereo unspecified) ?
IL-1B inflam inh: inactive; DT40 TDP1 CPT: 16µM; DT40 TDP1 no CPT: 12µM; LDHA inh: inactive

Results for CCC(C)c1ccc(Nc2nc(-c3ccc(S(=O)(=O)N4CCCC4)cc3)cs2)cc1 (stereo unspecified) ?
LDHA inh: inactive

What do the screens show for `COc1cccc2cc(S(=O)(=O)N3CCCC(C)C3)c(=O)oc12` (stereo unspecified)?
LDHA inh: inactive

Results for C#CC[N+]1(CC#Cc2ccccc2)CCCCC1 ?
IL-1B inflam inh: inactive; RORg inh: inactive; DT40 TDP1 CPT: 16µM; Gal4-VP16 FLuc: inactive; DT40 TDP1 no CPT: 16µM; LDHA inh: inactive

What do the screens show for `CCN(c1ccc(NS(=O)(=O)c2ccc(C)c(C)c2)cc1)C(C)C`?
LDHA inh: inactive

How did CC(=O)c1c(C)[nH]c(C(=O)C(C)OC(=O)c2cc(F)cc(F)c2)c1C (stereo unspecified) do in these assays?
LDHA inh: inactive

Results for Cc1c(S(=O)(=O)c2ccccc2)c(NC(=O)C(C)C)n(Cc2ccccc2)c1C ?
LDHA inh: inactive

How did O=C(/C=C/c1cn(-c2ccccc2)nc1-c1cccnc1)N1CCCCC1 do in these assays?
IL-1B inflam inh: inactive; RORg inh: inactive; DT40 TDP1 CPT: inconclusive; Gal4-VP16 FLuc: inactive; DT40 TDP1 no CPT: 18µM; LDHA inh: inactive

What do the screens show for `O=C(CSc1nccn1Cc1ccc(Cl)cc1)Nc1nc2ccccc2s1`?
DT40 TDP1 CPT: inconclusive; DT40 TDP1 no CPT: inconclusive; LDHA inh: inactive

Results for Cc1ccc(NC(=O)c2cc(-n3cnnc3)ccc2Cl)cc1 ?
IL-1B inflam inh: inactive; RORg inh: inactive; DT40 TDP1 CPT: inactive; Gal4-VP16 FLuc: inactive; DT40 TDP1 no CPT: inactive; LDHA inh: inactive

Screens: PubChem BioAssay, National Center for Advancing Translational Sciences (NCATS)
